The entries come from a sample that favours hits as a whole.
Pf Dd2 inh: blocks in vitro growth of P. falciparum Dd2; P. falciparum Dd2 growth, SYBR Green, 72 h; 120,000 compounds, 4.3% hits; Potency, µM (highest dose often 28.9 µM), for inactives: top-dose activity, negative = inhibition, most hits filed as inhibitors; active means well fitted inhibition curve with a large enough effect;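 further: plate controls were DMSO vehicle for no effect and reference drug for full effect; nearly all actives have a fitted effect of over 65% in size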
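Infected erythrocytes (Dd2, 0.3% parasitemia, 2.5% hematocrit final) are added to compound in RPMI-1640/Albumax II medium, grown 72 h at 37C in low oxygen, then lysed with saponin/Triton-X containing SYBR Green and read by fluorescence.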
* hit, by the source's call; i = inactive; [ ] = dose if it differs, or a comment. Potency means the concentration at half of the fitted maximal effect.

SMILES	Pf Dd2 inh
CCC(O)CNc1ccc(-c2nc(COC)no2)cn1 (stereo not given)	1%
CC(C)(Oc1ccccc1)C(=O)N1CCCn2nc(C(=O)N3CCOCC3)cc2C1	4%
NC(=O)C1CCN(c2ncncc2-c2nc(-c3ccccc3)no2)CC1	-21%
Cc1cccc(NC(=O)CSc2nc(-c3cccc(C)c3)nc3c2Cc2c(CO)cnc(C)c2O3)c1	8.9µM*
CCOc1ccc(NCc2cccn2-c2nnc(N3CCC(C(=O)NCCc4ccc(OCC)c(OCC)c4)CC3)s2)cc1	6.3µM*
COc1ccc(NC(=O)C2CCCN(c3cnccn3)C2)c(OC)c1 (stereo not given)	32%
COc1ccc(NC(=O)O[C@@H]2C=C[C@H](c3c(C)nn(-c4ccc(C)c(Cl)c4)c3C)C2)cc1	i
Cc1ccc(O)c(CN2CCC(C3(c4ccccn4)NC(=O)NC3=O)CC2)c1 (stereo not given)	-19%
CN(C)c1ccc(CN2CCCC3(C2)C(=NC2CCCCC2)NC(=O)N3c2cc(F)cc(F)c2)cc1 (stereo not given)	5.6µM*
Cc1cccc(CN2CCCC(COc3ccccc3C(=O)N3CCOCC3)C2)c1 (stereo not given)	0%
O=C(CC1CC1)N1CCC(Oc2cnc3c(ccn3-c3cncnc3)c2)CC1	i
COc1ccccc1N1CCN(c2ncnc3c2cnn3-c2cc(Cl)ccc2C)CC1	8.9µM*
Cc1cccnc1NCCNc1nc(C(C)C)nc2c1cnn2C	-25%
O=C(N[C@@H]1CN(Cc2ccc(F)cc2Cl)C[C@H]1CO)C1CC1	-5%
O=C(c1ccccc1)N1CCC2(CC1)COc1ccccc1[S+](=O)([O-])N2	13%
CN(CC(N)=O)C(=O)[C@@H]1[C@@H](NC(=O)Nc2ccc(F)cc2F)CCN1C(=O)c1cccn1C	4%
CCOC(=O)CCNC(=O)N1CCCC1c1noc(COc2ccc(F)cc2)n1 (stereo not given)	35%
COc1ccc(-c2ccccc2NC(=O)C2CCCN(CC=C(C)C)C2)cc1 (stereo not given)	7.9µM*
CCn1c(CN2CCC(C)CC2)nc2cc(NC(=O)c3ccc([N+](=O)[O-])cc3)ccc21	-28%
O=C(N1CCC[C@H]1c1nc(-c2ccccc2Cl)no1)C1(c2ccccc2)CC1	-10%
O=C(c1ccco1)N1CCc2nn(Cc3ccccc3)c(=O)n2CC1	i
CCOc1cc(-c2ccc(OC(=O)c3ccccc3Cl)c(OC)c2)cc(=O)c2c(C)oc(C)c12	-12%
CCCN(C(=O)c1cc2ccc3cccnc3c2[nH]1)c1ccc(F)cc1	-19%
CC(C)c1noc([C@H]2C[C@@H]3C(=O)NCCCCCCN(C(=O)Cc4ccccc4)[C@@H]3C2)n1	i
CC(C)C(=O)Nc1ccc([C@H]2OCC(=O)N(Cc3nccn3C)[C@@H]2CO)cc1	20%[44.1 µM]
SMILES	Pf Dd2 inh
COc1ccc(-c2cn3c(n2)CO[C@@H](CNC2CCCCC2)C3)cc1	i
COc1ccc(-n2nc(C(=O)Nc3cccc(C)n3)c3c4ccccc4n(C)c3c2=O)cc1	i
COCCNC(=O)C(NC(=O)c1ccc(OC)cc1)C1CCN(C(=O)c2cccc(C)c2)CC1 (stereo not given)	i
CCN1CCN(C(=O)C2CCc3nc(N4CCN(C(=O)C5CCC5)CC4)sc3C2)CC1 (stereo not given)	-2%
CN(C)c1ccc(C(=O)N[C@H]2C[C@H]3C(=O)NC[C@@H](CCC(=O)NCc4ccccc4)N3C2)cc1	i
Cn1ccc(C(=O)N2CC3ON=C(C(=O)NCc4ccc(F)cc4)C3C2)n1 (stereo not given)	5%
CC(=O)Nc1ccc(CN2CCC(c3nc4ccc(F)cc4c(=O)[nH]3)CC2)cc1	-23%
O=C(Cc1ccccc1)N1CCCC2(C1)Nc1cccnc1NC2=NC1CCCC1 (stereo not given)	i[5.79 µM]
COc1ccc(-n2c(SCC(=O)NC3CCCCC3)nc3c([nH]c4ccccc43)c2=O)cc1	10µM*
CC(=O)N1CCC(n2c(C)cnc2C2CC2)CC1	6%
CCN(CC)CCNC(=O)C1CCCN(c2ncnc3onc(C)c23)C1 (stereo not given)	-9%
Cc1ccccc1NC(=O)N1CCC(CCNC(=O)Cc2ccccc2F)CC1	6%
CCS(=O)(=O)N1CCC2(CC1)CC(N1CCN(C(C)=O)CC1)CCO2 (stereo not given)	24%
CCN(CC)CCNC(=O)c1cn(CCOC)c(=O)c2c1c1ccccc1n2C	10µM*
COCCNC(=O)C1CC(c2ccccc2)CN(C(=O)NCc2ccccc2)C1 (stereo not given)	-23%
Cc1ccc(-c2nnc(Nc3ccc(O)cc3)c3ccccc23)cc1S(=O)(=O)N1CCOCC1	8.9µM*
CN(C)c1ccc(-c2ccnc(N[C@H]3CO[C@H]4[C@@H]3OC[C@@H]4NC(=O)CSCC(=O)O)n2)cc1	i
O=C(O)C1=NOC2CN(Cc3cccc(C(F)(F)F)c3)CC12 (stereo not given)	i
Cc1noc(C)c1CN1CCc2nc(C(=O)Nc3cccc(C(F)(F)F)c3)oc2CC1	13µM*
O=C(NCc1ccc2c(c1)OCO2)c1nc(-c2cccc(C(F)(F)F)c2)c2ccccn12	i
O=C(CC1CCCC1)N1CCCCCC1CN1CCOCC1 (stereo not given)	i
